# Source: PubChem BioAssay (Emory University Molecular Libraries Screening Center)
# 14-3-3 PPI: alters human 14-3-3 gamma binding to Raf peptide | inhibition, % at 40 µM | P61981 | FP, 14-3-3gamma / TMR-pS259-Raf peptide binding | 0.19% of 160,000 active; in the data active means inhibition above about 30%;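 further: 0% = protein plus tracer without compound and 100% = blank with tracer alone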
# Target sequence (P61981 whole entry, looked up): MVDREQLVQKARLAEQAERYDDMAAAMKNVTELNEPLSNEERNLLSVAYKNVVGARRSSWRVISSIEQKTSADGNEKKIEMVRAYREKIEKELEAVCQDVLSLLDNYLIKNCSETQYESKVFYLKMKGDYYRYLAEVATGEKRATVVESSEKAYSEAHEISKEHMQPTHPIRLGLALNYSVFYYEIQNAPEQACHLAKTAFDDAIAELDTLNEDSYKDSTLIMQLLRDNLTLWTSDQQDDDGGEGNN
# An asterisk follows results filed as active; + = active, no number. Many of the other results were omitted from the sample, so hits are more common in it than they were.
SMILES,14-3-3 PPI
CCCCN(C)C(=O)c1c[nH]c2ccc(S(=O)(=O)N(C)c3ccccc3CC)cc2c1=O,-7
CCCCCSc1nnc2c(n1)OC(c1cccc(C)n1)Nc1ccccc1-2 (configuration not stated),36*
Nc1ncnc(Nc2ccc(F)cc2)c1[N+](=O)[O-],-6
Nc1cccc(C(=O)N2N=C(C(F)(F)F)CC2(O)c2ccc(F)cc2)c1 (configuration not stated),-25
CC(N)C(=O)N1CCOCCOCCN(C(=O)C(C)N)CCOCCOCC1 (configuration not stated),+
N#Cc1c(NC(=O)c2cc(-c3cccs3)on2)sc2c1CCCC2,-15
CCOC(=O)c1cnc2c(C#N)cnn2c1-c1ccccc1,0
O=C(O)c1c(Cl)nc(Cl)c([N+](=O)[O-])c1Cl,3
COc1cc(NCCCC(C)N)c2ncccc2c1 (configuration not stated),70*
Nc1c2c(nn1-c1ccccc1)CC(=O)NC2=O,-15
COc1ccccc1NC(=O)c1cc2ccccc2c(C=Nc2ccc(NC(C)=O)cc2)c1O,73*
O=C(CSc1nc2c(c(=O)n1-c1ccc(F)cc1)SCC2)N1CCOCC1,-7
O=C(O)C1CCCCN1S(=O)(=O)c1ccc(Cl)cc1 (configuration not stated),-12
COc1ccccc1NC(=O)c1sc(=S)n(-c2ccccc2C)c1N,-3
COC(=O)c1sc(NC(=O)C(F)(F)F)c(C(=O)OC)c1C,-8
Cc1cc(Br)c(O)c(C=Nc2ccc(N3CCOCC3)cc2)c1,-83
Cc1cccc(N2CCN(C(=O)CSCc3ccccc3Cl)CC2)c1C,-4
CCOc1ccccc1CN(C)CCc1ccccn1,-6
COc1ccc(NC(=O)C2(C)CC3c4ccccc4C2c2ccccc23)cc1 (configuration not stated),55*
O=C(CN1CCN(S(=O)(=O)c2ccc(Cl)cc2)CC1)Nc1cccc(C(F)(F)F)c1,-7
COc1cccc(CNc2cccc3cccnc23)c1O,-13
O=C(O)c1ccc2c3c(ncnc13)-c1ccccc1C2=O,40*
CC(=O)Nc1ccc(NC2=CC(=NS(=O)(=O)c3cccs3)c3ccccc3C2=O)cc1,-2
COc1cc(C)c(C(C)C)cc1S(=O)(=O)N1CCN(Cc2ccccc2)CC1,-6
COc1ccccc1NC(=O)c1[nH]ncc1[N+](=O)[O-],-8
SMILES,14-3-3 PPI
O=C1c2ccccc2-c2ncnc3cccc1c23,-5
CCCSc1nnc2c(n1)OC(C1CC=C(C)CC1C)Nc1ccccc1-2 (configuration not stated),6
CCCCSc1nnc2c(n1)OC(c1cc(OC)c(OC)c(OC)c1)Nc1ccccc1-2 (configuration not stated),42*
CCOc1ccccc1C(=O)Nc1cc(OC)ccc1OC,6
CCOc1cc([N+](=O)[O-])cc(C=Nc2cccc(NC(=O)c3ccccc3)c2)c1O,-74
CC1=C(C(=O)OCc2ccccc2)C(c2cccc([N+](=O)[O-])c2)NC(=O)N1 (configuration not stated),-6
CCN(CC)CCCNS(=O)(=O)c1cccc2nsnc12,3
Cc1sc2ncn(CC(=O)NCCC3=CCCCC3)c(=O)c2c1S(=O)(=O)N1CCCCC1,-8
CCSc1nnc2c(n1)OC(C1CC=C(C)CC1C)Nc1ccccc1-2 (configuration not stated),-31
Cc1cc(Br)ccc1N=Cc1c(O)ccc2ccccc12,-2
COc1ccc(-c2c3c(=O)n(C)c(=O)n(C)c3c3c(-c4ccccc4)cc(C)nn23)cc1,-3
CC1CC(C)CN(c2cc(NCCCC(=O)O)c3c4c(onc24)-c2ccccc2C3=O)C1 (configuration not stated),-13
O=C(O)c1ccc2c(c1)C1C=CCC1C(c1ccncc1)N2 (configuration not stated),-2
OC(CN1CCOCC1)CN(c1ccccc1)c1ccccc1 (configuration not stated),92*
CCCN1CNC(=S)N(c2cccc(Cl)c2)C1,8
O=C1Nc2cc(C(=O)N3CCOCC3)ccc2SC1N1CCCC1 (configuration not stated),-6
CC1(C)CC(=O)C2=C(C1)N(Cc1ccccc1)C1=C(C(=O)CC(C)(C)C1)C2c1ccc(O)cc1,-12
CCN1C(=O)c2ccc(S(=O)(=O)N3CCCCCC3)c3cccc1c23,1
S=c1[nH]nc(-c2cc(-c3ccccc3)nc3ccccc23)o1,0
CC1CCN(S(=O)(=O)c2ccc3[nH]cc(C(=O)NC4CCCCC4)c(=O)c3c2)CC1,0
CC(C)(C)n1nc2c(c1NC(=O)c1ccc(F)cc1)CS(=O)(=O)C2,-2
COc1ccc(OC)c(NC(=O)CN(C)S(=O)(=O)c2cccs2)c1,-2
Cc1ccc(Nc2ccc3c4c(cc(=O)n3C)-c3ccccc3C(=O)c24)cc1,-160
C=CCNC(=O)C(=O)NC1CCCCC1,15
CCn1c(CSc2nccn2C)nc2cc(C(=O)O)ccc21,57*
SMILES,14-3-3 PPI
Nc1nc(N)nc(-c2ccccc2)n1,-1
C=CCSc1nnc2c(n1)OC(c1cccc(F)c1)Nc1ccccc1-2 (configuration not stated),-98
COc1ccc(OC)c(NC(=O)c2sc3ncn(CC(=O)N4CCOCC4)c(=O)c3c2C)c1,-3
Nc1c(-c2nc3ccccc3[nH]2)sc(=S)n1-c1ccccc1,-21
O=C1CCCC2=C1C1(O)C(=O)c3ccccc3C1(O)O2 (configuration not stated),56*
Cc1ccc(N=Cc2cc(Cl)cc([N+](=O)[O-])c2O)c(O)c1,-52
CSc1nnc2c(n1)OC(c1ccc(OCc3ccccc3)cc1)Nc1ccccc1-2 (configuration not stated),33*
Cc1cccc(C)c1N1C(=O)c2ccc([N+](=O)[O-])c3c([N+](=O)[O-])ccc(c23)C1=O,-20
O=C(O)C1CCCN1S(=O)(=O)c1ccc(F)cc1 (configuration not stated),-6
N#Cc1c(NC(=O)CC(NC(=O)c2ccccc2)c2ccccc2)sc2c1CCCC2 (configuration not stated),-25
Cc1ccc(NC(=O)c2cc3ccccc3oc2=O)c([N+](=O)[O-])c1,2
O=C1c2ccccc2-c2nc(-c3ccccc3)cc3cccc1c23,-14
C#CCn1c2ccccc2c2ccccc21,58*
COc1ccccc1NC(=O)c1coc(=O)c2ccccc12,-7
COc1ccccc1-n1nnnc1SCc1cc2c(cc1Br)OCO2,50*
C=CCSc1nnc2c(n1)OC(c1ccc(OC)c(OC)c1)Nc1ccccc1-2 (configuration not stated),-4
CCC1=C(C)C(c2ccccc2)NC(=S)N1 (configuration not stated),2
CCCOc1ccc(/C(O)=C2\C(=O)C(=O)N(Cc3cccnc3)C2c2ccc(F)cc2)cc1C (configuration not stated),-9
Cn1c(CNc2ccc(Cl)cc2)nc2ccccc21,-9
COc1cccc(C=Nc2c(C)n(C)n(-c3ccccc3)c2=O)c1OCC#N,-2
O=C(CN(Cc1ccccc1)S(=O)(=O)c1ccccc1)NCc1ccncc1,33*
CCOC(=O)c1ccc(NC(=O)Cn2cccc2)cc1,-4
Clc1ccc(Sc2c(-c3ccccc3)nc3ncccn23)cc1,39*
O=C1C2C3C=CC(C2C(=O)N1c1ccc(O)cc1)C1C2C(=O)N(c4ccc(O)cc4)C(=O)C2C31 (configuration not stated),64*
O=C(NCC1CCCO1)c1ccc2c(=O)n(Cc3ccc4c(c3)OCO4)c(=S)[nH]c2c1 (configuration not stated),4
